CBFb RUNX1 block: CBF-beta/RUNX1 interaction disruption; AlphaScreen CBFb-His/RUNX1-biotin binding, biochemical; 230,000 tested, under 10 active; Potency, µM (doses to about 59.8 µM), without a hit: at the top dose activity, negative = inhibition, most hits filed as inhibitors; AID 1477; Q01196+Q13951; further: % of control where 0% means no effect
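Compounds were screened at multiple concentrations against a preformed CBF-beta(His)/RUNX1(biotin) complex (30 nM of each) for 15 min at room temperature, followed by 90 min with nickel and streptavidin beads and AlphaScreen reading.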
VDR inh: inhibitors of human vitamin D receptor. P11473. VDR-SRC2-3 peptide fluorescence polarization, 2 h. Potency, µM, for inactives: max response, negative = inhibition, actives largely listed as inhibitors. hit rate 0.93% among 400,000; further: potency means the concentration at half of the fitted maximal effect; on the % scale 0 is the no-effect control and ±100 the full control effect
Target sequence (P11473 whole entry, looked up): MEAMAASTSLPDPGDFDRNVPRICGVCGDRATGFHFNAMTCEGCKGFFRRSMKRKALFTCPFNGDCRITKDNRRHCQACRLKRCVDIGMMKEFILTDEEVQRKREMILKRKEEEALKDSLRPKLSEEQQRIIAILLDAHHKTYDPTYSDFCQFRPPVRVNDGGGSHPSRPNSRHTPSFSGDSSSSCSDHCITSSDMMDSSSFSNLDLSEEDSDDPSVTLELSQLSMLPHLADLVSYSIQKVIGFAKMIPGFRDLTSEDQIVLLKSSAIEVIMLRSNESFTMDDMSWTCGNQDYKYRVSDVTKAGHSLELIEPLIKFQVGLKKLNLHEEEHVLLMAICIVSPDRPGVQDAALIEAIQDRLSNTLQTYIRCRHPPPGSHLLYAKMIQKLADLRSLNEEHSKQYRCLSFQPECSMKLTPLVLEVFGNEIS
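Reagent solutions, kept cold and dark, are dispensed first; compounds are then pinned in at 23 nl, plates briefly spun, and incubated 2 h at ambient temperature. Inhibition of VDR–SRC2-3 peptide binding is read by fluorescence polarization.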
KCNH2 3.1 inh: blocks the human KCNH2 3.1 channel isoform. U2OS KCNH2 3.1, thallium flux FluxOr; hits give low values. activity change, % (tested at about 1.8 µM). hit rate 0.95% among 340,000. AID 720553;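 active means maximum activity change below -70%; inconclusive means maximum activity change from -70% to -50%; inactive means maximum activity change above -50%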;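 further: thallium influx rate constant from kinetic fluorescence after stimulation buffer; on the % scale 0 is the no-effect control and ±100 the full control effect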
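U2OS cells transduced with KCNH2 3.1 mutant virus (1.77 x 10^8 /mL, 4 h), plated overnight at 37 C, loaded 45 min with FluxOr dye plus Red40 quencher. Thallium flux rate constant from kinetic reads after stimulation buffer, normalised to controls.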
hERG WT inh: inhibitors of human wildtype KCNH2 potassium channel; Q12809; U2OS, BacMam KCNH2, thallium flux FluxOr; hits give low values; activity change, % at 1.84 µM; hit rate 0.37% among 340,000;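 active means maximum activity change below -70%; inconclusive means maximum activity change between -70% and -50%; inactive means maximum activity change above -50%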; further: on the % scale 0 is the no-effect control and ±100 the full control effect
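U2OS cells were transduced with wild-type KCNH2 virus (2.03 x 10^8 / mL) for 4 h at room temperature, then cultured overnight at 37 C. Thallium flux was read with FluxOr dye. Rate constants were normalized to DMSO controls.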
PLK1 PBD block: inhibitors of human PLK1 polo-box domain binding | P53350 | Plk1 PBD binding of FITC phosphopeptide, fluorescence polarization | Potency, µM, for inactives: max response, negative = inhibition, most hits filed as inhibitors | hit rate 2.8% among 360,000 | AID 720504; further: potency means the concentration at half of the fitted maximal effect; series mostly up to about 57 µM; on the % scale 0 is the no-effect control and ±100 the full control effect; nearly all actives have a fitted effect of over 65% in size
MBNL1-CUG inh: inhibitors of human MBNL1 binding to CUG repeat RNA | Potency, µM (top dose mostly 57.5 µM), for the others: at the highest dose activity change, negative = inhibition, hits mostly inhibitors | TR-FRET MBNL1-His/biotin-(CUG)12 binding, 665/545 ratio | hit rate 0.036% among 280,000; active means well fitted inhibition curve with a large enough effect in the signal ratio, with a control signal flat, not every such curve was filed as active; inconclusive means small, poorly fitted or top-dose-only effect, or effect the other way, or a change in a side signal; inactive means no such curve, though single readings can be large or run the other way; the % refers to the signal ratio; further: potency means the concentration at half of the fitted maximal effect; on the % scale 0 is the no-effect control and ±100 the full control effect
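Ratiometric TR-FRET (665 over 545 nm, excitation 340 nm) tracks disruption of MBNL1-His/biotin-(CUG)12 complex after 60 min at room temperature, with compounds at 92 nM to 58 uM final.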
VDR inh confirm: inhibits human vitamin D receptor, primary hit validation | shares compounds with VDR inh | VDR-coactivator inhibition assay, qHTS confirmation | Potency, µM, hits mostly inhibitors | hit rate 89% among 840; further: potency means the concentration at half of the fitted maximal effect
VDR FP: VDR (human) coactivator binding inhibition, fluorescein polarization; Potency, µM (doses to about 57.1 µM), for the others: at the top dose activity change, negative = inhibition, usual class: inhibitors; shares compounds with VDR inh; VDR-coactivator binding, fluorescein fluorescence polarization; hit rate 48% among 840; AID 602200; further: potency means the concentration at half of the fitted maximal effect
VDR bla: inhibits human VDR in beta-lactamase reporter cells; Potency, µM (highest dose often 46.1 µM), without a hit: top-dose activity change, negative = inhibition, hits mostly inhibitors; VDR beta-lactamase reporter cells, FRET ratio; cells co-treated with VDR agonist LG190178; hit rate 23% among 840; AID 602202; shares compounds with VDR inh; further: potency means the concentration at half of the fitted maximal effect; on the % scale 0 is the no-effect control and ±100 the full control effect
VDR cytotox: cell toxicity, VDR inhibitor hit counter-screen | shares compounds with VDR inh | cytotoxicity counter-screen, cell viability, qHTS | Potency, µM (top dose mostly 48.3 µM), inactives show top-dose activity change, negative = cytotoxicity, hits mostly cytotoxic | hit rate 18% among 840;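 further: potency means the concentration at half of the fitted maximal effect; plate controls were DMSO for no effect and high-concentration cycloheximide for full effect; nearly all actives have a fitted effect of over 75% in size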
TbPYK confirm: Trypanosoma brucei pyruvate kinase inhibition, cherry-pick confirmation | shares compounds with PLK1 PBD block | recombinant TbPYK, Kinase-Glo ATP luminescence | Potency, µM (series often up to 76.9 µM), inactives show top-dose activity change, negative = inhibition, actives largely listed as inhibitors | hit rate 67% among 890; further: potency means the concentration at half of the fitted maximal effect; on the % scale 0 is the no-effect control and ±100 the full control effect; nearly all actives have a fitted effect of over 70% in size
TbPYK ADP-Glo: TbPYK inhibition, orthogonal confirmation. AID 720584. recombinant TbPYK, ADP-Glo luminescence, 60 min. hit rate 62% among 890. shares compounds with PLK1 PBD block. Potency, µM (top dose mostly 76.9 µM), for inactives: at the highest dose activity change, negative = inhibition, hits mostly inhibitors; further: potency means the concentration at half of the fitted maximal effect; on the % scale 0 is the no-effect control and ±100 the full control effect; nearly all actives have a fitted effect of over 75% in size
* marks the source's active call; other numbers are inactive results; ? = inconclusive; · = no result shown. In the library only some 3.8% were active in any assay of this set; here they are far more common. Unless noted, the call rests on the fitted dose curve; in most records, active means well fitted curve in the direction sought with a large enough effect; inconclusive means small, poorly fitted or top-dose-only effect, or another doubt; inactive means no such curve, though single readings can be large; an effect the other way counts as inactive or inconclusive.

SMILES	CBFb RUNX1 block	VDR inh	KCNH2 3.1 inh	hERG WT inh	PLK1 PBD block	MBNL1-CUG inh	VDR inh confirm	VDR FP	VDR bla	VDR cytotox	TbPYK confirm	TbPYK ADP-Glo
NS(=O)(=O)c1ccc(NC2=CC(=O)C(=O)c3ccccc32)cc1	·	?	-14.6	18.4	26.7µM*	?	14.1*	7.94µM*	?	?	·	·
COc1ccc(C(=O)N2CCN(c3cccc(Cl)c3)CC2)cc1	-3.1%	-18.4%	-5.2	0.5	-7.5%	-13.1%	·	·	·	·	·	·
COc1cccc(NC(=O)c2sc3nc(N4CCOCC4)c4c(c3c2N)CCCC4)c1	·	12.5%	8.7	39.9	?	6.9%	·	·	·	·	?	?
Cc1ccc(CNC(=O)C2CCN(S(=O)(=O)c3cccs3)CC2)o1	5.2%	?	-6.6	-11.8	-16.3%	3.7%	·	·	·	·	?	?
O=[N+]([O-])c1ccc(CN2CCC(Cc3ccccc3)CC2)cc1	·	-15.3%	?	3.2	-4.2%	16.3%	·	·	·	·	·	·
CCC1=NN2C(=N)/C(=C\c3ccc(SCc4ccco4)o3)C(=O)N=C2S1	?	-10.2%	5.2	-2.7	?	2.7%	·	·	·	·	·	·
CCC(=O)OC1C(N(C)C)CC(C)O[C@H]1O[C@H]1[C@H](C)[C@@H](O[C@H]2CC(OC)[C@@H](O)C(C)O2)[C@H](C)C(=O)O[C@@H](CC)[C@](C)(O)[C@@H](O)[C@H](C)C(=O)[C@@H](C)C[C@]1(C)O (stereo partly specified)	·	4.5%	·	·	·	·	·	·	·	·	·	·
O=C1CCC(C(=O)Nc2cccc(S(=O)(=O)Nc3ccccc3F)c2)=NN1	·	25.1µM*	-1.0	14.2	2.38µM*	·	?	?	25.2%	14.1%	6.31µM*	6.31µM*
CCc1c(C)sc(NC(=O)c2ccoc2C)c1C(N)=O	·	35.5µM*	-11.5	-2.9	2.67µM*	45.6%	6.7*	?	4.7%	-10.1%	14.1µM*	15.8µM*
CCOC(=O)CSC1=NC(=O)/C(=C\c2ccc(Cl)cc2)S1	-1.0%	79.4µM*	-1.3	2.2	0.844µM*	3.9%	8.44*	75.0%	?	?	·	·
CC1=CC(=O)C(C(C)C)=CC1=NC(=O)c1ccc(C)cc1	-0.9%	25.1µM*	-8.5	-4.6	2.67µM*	-6.0%	3.77*	?	?	?	7.94µM*	7.94µM*
CCOc1ccc(NC(=O)/C=C\C(=O)N(c2ccc(C(C)C)cc2)C(C(=O)NCc2ccco2)c2ccc(F)cc2)cc1 (stereo unspecified)	·	9.4%	·	·	·	·	·	·	·	·	·	·
COc1cc(-c2noc(CCC(=O)Nc3cc(C)ccc3C)n2)cc(OC)c1OC	·	16.6%	·	·	·	·	·	·	·	·	·	·
c1ccc(-c2nn3c(Cn4cnc5ccccc54)nnc3s2)cc1	0.1%	?	0.6	14.0	7.52µM*	-2.6%	20*	7.08µM*	-20.7%	-19.3%	·	·
CCc1sc(C(C2C(=O)CC(C)(C)CC2=O)C2C(=O)CC(C)(C)CC2=O)cc1[N+](=O)[O-]	-2.6%	12.6µM*	5.5	-2.4	1.68µM*	3.1%	3.36*	?	?	-12.7%	15.8µM*	31.6µM*
Cc1ccccc1NC(=O)C(=O)NCC(c1ccc2c(c1)OCO2)N1CCN(c2ccccc2)CC1 (stereo unspecified)	·	8.2%	·	·	·	·	·	·	·	·	·	·
CC(NC(=O)c1sc2cc([N+](=O)[O-])ccc2c1Cl)C(C)(C)C (stereo unspecified)	-3.3%	?	-1.5	8.8	1.19µM*	6.4%	5.62*	3.16µM*	-7.7%	20.0%	3.98µM*	11.2µM*
CC1=C(C)CS(=O)N(S(=O)(=O)c2ccc(Cl)cc2)C1 (stereo unspecified)	2.8%	2.82µM*	10.2	-8.4	1.34µM*	-1.1%	1.19*	?	-2.1%	16.4µM*	15.8µM*	28.2µM*
CCOC(=O)c1c(N)sc(N)c1C(=O)OCC	8.7%	8.91µM*	-10.0	0.1	3.36µM*	-9.9%	4.74*	8.91µM*	1.3%	9.1%	31.6µM*	14.1µM*
COc1ccc2[nH]c(=O)c(CN(C(=O)c3cccnc3)c3ccc(C)cc3)cc2c1	4.6%	9.3%	1.9	4.9	-3.1%	36.5%	·	·	·	·	·	·
O=C1ON=C(c2ccccc2)/C1=C/c1ccc(-c2ccccc2[N+](=O)[O-])o1	?	35.5µM*	9.0	9.6	0.947µM*	12.2%	7.52*	?	16.4µM*	23.1µM*	31.6µM*	?
CCOC(=O)c1c(CN2CCN(c3ccccc3)CC2)oc2ccc(O)cc12	-23.8%	1.4%	-16.4	4.4	4.5%	-6.6%	·	·	·	·	·	·
